ChEMBL document CHEMBL3988442, “University of Dundee, Small-Polar-MMV Screening Library” (2021)
Out of some 38,000 compounds screened, about 1,200 (3.2%) showed an effect of 50% or more. The median lay at about -58%. Only a selection was taken, and strong results are over-represented in it overall.

These compounds were tested on Plasmodium falciparum (assay: Calibr Malaria Delayed Death Assay SOP). Conditions: concentration 4.99e-06 (unit not given; other assays of the set use mol/L).
Type: functional, organism-based
Parameters: scale not given: in the data most compounds retested in dose-response had high values

Row | SMILES | Percent Effect
1 | CC(NC(=O)N1CCC1)c1ccc(S(N)(=O)=O)cc1 (configuration not stated) | -105.8%
2 | O=C(Nc1cccnc1)C1Cc2nc(-c3ccsc3)sc2N1CC1CC1.O=C(O)C(F)(F)F (configuration not stated) | -160.3%
3 | Cc1nn(C)c(Oc2ccc(Cl)cc2)c1CN1CCC(CN)C1 (configuration not stated) | 92.45%
4 | Cc1ncsc1C(=O)NCCNc1ncccc1C#N | -35.74%
5 | O=C(CSC1CCc2ccccc2NC1=O)NCc1ccccc1 (configuration not stated) | -28.24%
6 | COCC(=O)NCC1CCN(Cc2ccsc2)CC1 | -175%
7 | CCn1nnc2c1C(COCCN(C)C)CN(Cc1ccco1)C2.O=C(O)C(F)(F)F.O=C(O)C(F)(F)F (configuration not stated) | -73.97%
8 | CN(Cc1cccc(C#N)c1)Cn1nc(C(C)(C)C)ccc1=O | -75.82%
9 | Cn1ccnc1CN1CCCN(C(=O)c2ccc(Cl)o2)CC1 | -26.42%
10 | Cc1cnccc1-c1cc(NCCO)nc2[nH]ccc12 | -75.39%
11 | Cc1ccc2c(c1)C1(CCNCC1)CC2NC1CC1.Cl.Cl (configuration not stated) | 73.32%
12 | CCC(CNC(=O)c1ccccn1)N1CCc2ccccc2C1 (configuration not stated) | 22.7%
13 | CCCn1ncc(-c2ccnc(N[C@@H]3C[C@@H]4CC[C@H]3C4)n2)c1C | -33.21%
14 | Cc1nc2c(c(NC3CC3)n1)CCN(C(=O)CCc1cccnc1)CC2 | -33.43%
15 | O=C1CN(C(=O)c2ccc(F)cc2)CC(O)CN1Cc1cccs1 (configuration not stated) | 88.73%
16 | Clc1snnc1CN1CCCCC1Cn1cccn1 (configuration not stated) | -105.5%
17 | Cc1cc(S(C)(=O)=O)c(C)c(S(=O)(=O)N2CCCCCC2)c1 | -98.91%
18 | Cc1n[nH]cc1CNC1(c2ccc(Br)cc2)CC1 | 18.93%
19 | COc1ccc(CC(C)(O)CNC(=O)c2cccs2)cc1 (configuration not stated) | 88.99%
20 | OCC1COCCN(Cc2cc(C3CCCCC3)no2)C1 (configuration not stated) | -120.4%
21 | CCC(=O)N1CCC(c2cncc(Oc3cccnc3)n2)CC1 | -187.7%
22 | Cc1cc(N2CCCC(c3[nH]ncc3Cc3ccccc3)C2)nc(N)n1 (configuration not stated) | 72.87%
23 | Cc1cc(C)n(C2CN(CC(=O)NC3CCS(=O)(=O)C3)C2)n1 (configuration not stated) | -92.21%
24 | Cc1cc(C)cc(S(=O)(=O)NCC2CNCCOC2)c1 (configuration not stated) | 6.797%
25 | Nc1ncc(C(=O)N2CCN(c3nccs3)CC2)cc1Cl | -61.47%
26 | CN(C)C(=O)N1CCC2(CCCN(c3ncccn3)C2)C1.O=C(O)C(F)(F)F (configuration not stated) | -156.2%

Row | SMILES | Percent Effect
27 | Cc1cc(CNc2cncc(C(=O)N(C)C)n2)c2[nH]c(C)c(C)c2c1 | -64.7%
28 | CC(C)N(C)Cc1cn2c(n1)CN(C(=O)c1ccc[nH]1)CC2 | -50.23%
29 | COc1ccccc1N1CCN(C(=O)CCc2nncn2C)C(C)C1 (configuration not stated) | -70.09%
30 | CCc1nccn1-c1cncc(C2CCCN2Cc2ccccn2)n1 (configuration not stated) | -28.75%
31 | COc1cccc(S(=O)(=O)N2C[C@@H](N(C)C)[C@H](C(C)C)C2)c1 | 72.07%
32 | Cc1cn2c(n1)C(CNCc1cccc3c1OCO3)CCC2 (configuration not stated) | 81.04%
33 | O=C1NCCCC[C@@H]1NC(=O)C1(N2CCCCC2)Cc2ccccc2C1 | -107.8%
34 | CC(=O)Nc1ccn(Cc2ccccc2)n1 | -105.1%
35 | CC(C)(C)n1cc(C2=CCN(CCNC(N)=O)CC2)cn1 | -173.3%
36 | Cc1ncc2c(n1)CN(CC(=O)Nc1cc(C)on1)CC2 | -14.27%
37 | c1ccc(CN2CCCC2)c(CNc2cncc3nnnn23)c1 | 60.42%
38 | CN(Cc1ccco1)Cc1cncc2c1CCN(S(C)(=O)=O)C2.Cl.Cl | -71.86%
39 | CN(Cc1nc2ccsc2c(=O)[nH]1)C[C@@H]1CCCN2CCCC[C@H]12 | -24.21%
40 | Cc1ncc(CNCC(C)O)c2cc(C(=O)c3ccc(Br)cc3)oc12.Cl (configuration not stated) | 8.12%
41 | COc1nn(C)c2c1CCCN(C(=O)c1cscn1)C2 | -85.03%
42 | COc1ccc(C)cc1NC(=O)Nc1cnc(N2CCOCC2)nc1 | 6.993%
43 | CC(C#N)CSc1ccccc1NCC(=O)Nc1ccccc1 (configuration not stated) | -74.13%
44 | CN(C)c1ccc(C(CNS(=O)(=O)c2cccs2)N2CCCC2)cc1 (configuration not stated) | 52.34%
45 | CN1CC(C(=O)N2CCN(c3cccc(Cl)c3)C(=O)C2)NC1=O (configuration not stated) | -61.36%
46 | COc1ccc(F)c(CN2CCCC(O)(CNCc3ccon3)C2=O)c1 (configuration not stated) | -23.9%
47 | CN(C)CCO[C@H]1CN(C(=O)c2ccc(C#N)cc2)[C@@H]2COC[C@H]12 | -51.41%
48 | O=S(=O)(Nc1cnn(C2CCOCC2)c1)c1ccc(Br)cc1 | -25.25%
49 | COc1cccc(CNc2nc(N3CCOCC3)ns2)c1OC | -58.35%
50 | Cc1cc(I)c2c(c1)C(=O)C(CN1CCCC1)(CN1CCCC1)CO2 | -91.39%
51 | CC(=O)N1[C@H](Cn2cncn2)C[C@@H]2CN(Cc3nccs3)CC[C@@H]21 | -179.2%
52 | Cc1cccc(NC(=O)c2[nH]nc(C(C)C)c2Br)n1 | 55.91%

Row | SMILES | Percent Effect
53 | COCCN1C(=O)CC(c2cccnc2)C12CCN(C(=O)C1CC1)CC2.O=C(O)C(F)(F)F (configuration not stated) | -113.7%
54 | N#Cc1cc(Cn2cnc(C3CCC3)cc2=O)ccc1F | -42.13%
55 | O=C(NCCc1ccncc1)c1cccnc1OCC(F)(F)F | -160.3%
56 | Cc1nc(-c2cccc(C(=O)O)c2)cc(C2CCCN(C(C)C)C2)n1 (configuration not stated) | -116.2%
57 | Cc1cc(C)n(CC(=O)N(CC2CN(C)CCO2)c2nccs2)n1 (configuration not stated) | -86.12%
58 | O=C(c1csc(C2CC2)n1)N1CCCCC1Cn1cccn1 (configuration not stated) | -84.46%
59 | CCCS(=O)(=O)N1CCOC2(CCCN(Cc3ccccn3)C2)C1.O=C(O)C(F)(F)F (configuration not stated) | -25.77%
60 | O=C(Nc1ccccn1)C1CCN(Cc2cc3c(cc2O)OCO3)CC1 | -119.6%
61 | Cn1ccnc1CN(Cc1cccnc1)CC1CCCO1 (configuration not stated) | -29.26%
62 | CS(=O)(=O)c1ccc(CNC(=O)NCc2cc[nH]n2)cc1 | -45.13%
63 | CN(Cc1ccsc1)c1nc(-c2ccccn2)nc2c1CCNCC2 | 79.12%
64 | CN1CCN([C@H]2COC[C@@H]3CN(Cc4cccnc4)C[C@@H]32)CC1 | -16.78%
65 | Cc1nc(CNC(=O)Nc2cc(F)ccc2OC(F)F)no1 | -136.5%
66 | CN(C)C(CNS(=O)(=O)c1cc(F)ccc1F)c1cccn1C (configuration not stated) | 52.76%
67 | c1ccc(Oc2nccc3occc23)c(CN2CCCCC2)c1 | 71.51%
68 | CCn1nc(CC(C)C)cc1C(=O)NCCCN1CCOCC1 | -66.39%
69 | Cn1cc(C2=CCN(CCCC(=O)Nc3ccc(C#N)cc3)CC2)cn1 | -71.5%
70 | CNS(=O)(=O)CC(=O)N(Cc1c(F)cccc1Cl)C1CC1 | -68.94%
71 | Cc1nc(C)c(C)c(N2CCC(NCCOc3ccccc3)CC2)n1 | 61.44%
72 | Cc1ccc(CN2CCN(c3nc4c(s3)c(C)nn4C)C(C)C2=O)cc1 (configuration not stated) | 68.91%
73 | CCCC(NC(=O)c1ccc(C)cc1C)c1nnn[nH]1 (configuration not stated) | -70.8%
74 | COCC1CN(Cc2ccoc2)Cc2nn(CC3CC3)cc21.O=C(O)C(F)(F)F (configuration not stated) | -62.03%
75 | Cl.Cn1ncc2c1CCCC2NCc1cccc(F)c1 (configuration not stated) | 10.36%
76 | CC(c1ccc(F)cc1F)N1CCN(CCC(=O)O)CC1.Cl (configuration not stated) | -12.88%
77 | Cc1[nH]nc(CCC(=O)N2CCc3c(nc[nH]c3=O)C2)c1C | -169.9%
78 | Cc1ccc(S(=O)(=O)NCC(O)c2ccoc2)s1 (configuration not stated) | -144.6%

Row | SMILES | Percent Effect
79 | O=C(c1cc(C2CC2)[nH]n1)N1CCN(Cc2ccccc2)CC1 | -79.8%
80 | Cc1ccc(C(C)(O)CNC(=O)CCn2ccnc2C(C)C)o1 (configuration not stated) | -68.59%
81 | CC(C)NC(=O)CN1CCN(CC2CCOc3ccccc3C2)CC1 (configuration not stated) | -22.48%
82 | c1cnc(N2CCCC3(CCN(Cc4ccsc4)C3)C2)nc1 (configuration not stated) | 66.41%
83 | c1cncc(CN2CCCC3(COCCN(c4cncnc4)C3)C2)c1 (configuration not stated) | -38.46%
84 | CCN1C(=O)CCCC12CCCN(C(=O)c1conc1C)C2 (configuration not stated) | -139.9%
85 | CN(C[C@@H]1CCC[C@@H]2CN(Cc3cccnc3)C[C@@H]21)C1CC1.O=C(O)C(F)(F)F.O=C(O)C(F)(F)F | 55.19%
86 | COCCN1CCC2(CC1)CC(OCC1CC1)c1ccc(C)cc12 (configuration not stated) | 40.12%
87 | O=C(CC1CC1)N1CCO[C@H]2[C@H](OCCCn3cccn3)CC[C@@H]21.O=C(O)C(F)(F)F | -14.73%
88 | O=C(c1cc(-c2ccn(CC3CC3)n2)n2ccccc12)N1CCCO1 | -90.15%
89 | Fc1ccc(CN2CCOCC3(CCN(Cc4nccs4)C3)C2)cc1.O=C(O)C(F)(F)F.O=C(O)C(F)(F)F (configuration not stated) | -2.709%
90 | CC(C)N(C)CC(=O)NCc1ccccc1N1CCN(C)CC1 | 43.49%
91 | CN1CCN(C[C@H]2OC[C@@H]3CCN(Cc4ccsc4)C[C@@H]32)CC1 | 77.67%
92 | O=C(NC1CC2(CCN(CCO)CC2)Oc2ccccc21)c1csnn1 (configuration not stated) | -18.14%
93 | CC1N(c2cnn(C)c2)C(=O)COC12CCN(Cc1ccoc1)CC2 (configuration not stated) | -59.84%
94 | CS(=O)(=O)CCCNCc1c(Cl)cccc1N1CCCC1 | 71.32%
95 | O=C(O)C(F)(F)F.O=C(c1ncccn1)N1C[C@H]2CCC[C@@]2(COc2ccccn2)C1 | 12.48%
96 | CNC(=O)N(C)CC1(c2ccc(Br)cc2)CC1 | -138.2%
97 | Cc1nn(C)c(Cl)c1C1CCCN1C(=O)c1ccnn1C (configuration not stated) | -125.5%
98 | CC(C)(N)CNS(=O)(=O)Cc1cccc2cccnc12.Cl | -113.8%
99 | COc1cccc(CNc2ccc(F)c(Cl)c2)c1O | -125.4%
100 | CC(C)Cn1c(=O)n(CCn2cc(Cl)cn2)c2cc(C(=O)O)cnc21 | -13.68%
101 | COc1ccc(CN2CC[C@@H](O)[C@@H]2Cc2ccccc2)cc1.O=C(O)C(F)(F)F | 80.27%
102 | O=C(O)C(F)(F)F.O=C(O)C(F)(F)F.O=C(O)C(F)(F)F.c1cc(CN2CCCC23CCCN(Cc2ccoc2)C3)ccn1 (configuration not stated) | -115.9%
